L3MBTL1 block: qHTS Assay for the Inhibitors of L3MBTL1. Lethal(3)malignant brain tumor-like protein 1 (Homo sapiens), Q9Y468. AlphaScreen L3MBTL1–H3K9me1 peptide binding. Potency, µM (highest dose often 57.1 µM), for inactives: at the highest dose activity, negative = inhibition, usual class: inhibitors. 230,000 tested, 0.66% active; further: nearly all actives have a fitted effect of over 60% in size
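L3MBTL1 50 nM + b-AHA-H3(1-15)K9me1 75 nM, 30 min RT; compound added, 30 min RT; streptavidin donor/Ni-chelate acceptor beads 10 ug/mL each final, 30 min RT dark; AlphaScreen read.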
WRN inhibitor: qHTS for Inhibitors of WRN Helicase | WRN helicase unwinding, fluorescent forked duplex, kinetic | Potency, µM (titrated, usually from 114 µM), inactives show at the top dose activity change, negative = inhibition, usual class: inhibitors | 360,000 tested, 0.46% active | AID 651768, 2012; further: nearly all actives have a fitted effect of over 55% in size
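Kinetic red-fluorescence monitoring (525/598 nm) tracks WRN helicase activity after 100 nM fluorophore-quencher forked duplex and 2 mM ATP are added to 20 nM enzyme pretreated 15 min at room temperature with compound.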
APE1 inh: qHTS Assay for Inhibitors of the Human Apurinic/apyrimidinic Endonuclease 1 (APE1). DNA repair nuclease/redox regulator APEX1 (Homo sapiens), P27695. recombinant APE1, TAMRA/BHQ-2 abasic DNA cleavage fluorescence. Potency, µM (titrated, usually from 65.8 µM), inactives show at the top dose activity change, negative = inhibition, most hits filed as inhibitors. 350,000 tested, 0.35% active. AID 2517, 2012;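 further: plate controls were vehicle for no effect and reference inhibitor for full effect; nearly all actives have a fitted effect of over 55% in size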
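Enzyme (0.75 nM final) and test compound are incubated 15 min at room temperature before adding 50 nM quenched THF abasic-site duplex. Cleavage dequenches TAMRA, followed at 525/598 nm over three reads one minute apart.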
RECQ1 inh: qHTS Assay for Inhibitors of RecQ-Like Dna Helicase 1 (RECQ1); RECQ1 DNA unwinding, red fluorescence kinetic read; Potency, µM (top dose mostly 57.3 µM), for inactives: at the highest dose activity, negative = inhibition, actives largely listed as inhibitors; 240,000 tested, 0.54% active; AID 2549, 2010;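 further: plate controls were vehicle for no effect and no enzyme for full effect; nearly all actives have a fitted effect of over 30% in size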
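RECQ1T1 50 nM; forked duplex (20 bp + 30-nt ss tails) 200 nM, ATP 2 mM final; pH 8.0, 2 mM MgCl2, 2.5 ug/ml poly(dI-dC); 15 min compound preincubation; discontinuous kinetic read over 2 h at RT.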
BLM inh: qHTS Assay for Inhibitors of Bloom's syndrome helicase (BLM); RecQ-like DNA helicase BLM (Homo sapiens), P54132; recombinant BLM DNA unwinding, fluorescence dequenching; Potency, µM (highest dose often 56.1 µM), for inactives: top-dose activity change, negative = inhibition, actives largely listed as inhibitors; 350,000 tested, 0.2% active; AID 2528, 2010;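 further: plate controls were vehicle for no effect and no enzyme for full effect; nearly all actives have a fitted effect of over 35% in size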
An asterisk follows results filed as active; i = inactive; ? = inconclusive; · = no result given; [ ] = another dose, or the depositor's remark. Shown are actives, neighbours in structure and some others; about 0.92% of the full set was active somewhere. The call rests on the fitted dose curve; in most records, active means well fitted curve in the direction sought with a large enough effect; inconclusive means small, poorly fitted or top-dose-only effect, or another doubt; inactive means no such curve, though single readings can be large; an effect the other way counts as inactive or inconclusive. Unless noted, on the % scale 0 is the no-effect control and ±100 the full control effect; potency means the concentration at half of the fitted maximal effect.

SMILES	L3MBTL1 block	WRN inhibitor	APE1 inh	RECQ1 inh	BLM inh
COc1cc(-c2oc3cc(O)cc(O)c3c(=O)c2O)ccc1O	·	·	?	-10%	-6%
CCCCC/C=C\C/C=C\C/C=C\C/C=C\CCCC(=O)OC(CO)CO	·	·	-3%	2%	-8%
Cc1cccc(N2C(=O)NC(=O)/C(=C/c3cc4c(cc3[N+](=O)[O-])OCO4)C2=O)c1	·	50µM*	1%	0%	0%
COC(=O)C1=Nc2ccccc2/C1=C\c1c(O)n(-c2cc(OC)ccc2OC)c(=O)[nH]c1=O	8%	50µM*	?	?	-8%
O=C(O)CCn1cc(C=C2C(=O)NC(=S)NC2=O)c(-c2cccc(Cl)c2)n1	-18%	45µM*	1%	-3%	2%
Nc1ccccc1-c1ccccc1	·	·	4%	-3%	·
CCN1C(=O)NC(=O)/C(=C\c2ccc(N3CCOCC3)cc2OC)C1=O	-7%	·	?	-15%	-1%
CN[C@H]1C[C@H]2O[C@@](C)([C@H]1OC)n1c3ccccc3c3c4c(c5c6ccccc6n2c5c31)C(=O)NC4	-17%	·	?	28µM*	-8%
O=[N+]([O-])c1ccc(N2CCCCC2)c2ncccc12	-18%	-1%	6%	9%	-10%
Cc1cc(C=C2C(=O)N(C)C(=S)N(C)C2=O)c(C)n1-c1cccnc1	-11%	?	-4%	-4%	18µM*
CCN(CC)C(=O)c1ccc2c(c1)C1C=CCC1C(C(=O)O)N2 (stereo not drawn)	·	45µM*	15%	·	-14%
O=C(O)CBr	·	·	-2%	-12%	·
Cc1ccc2c(c1Cl)NC(C(=O)O)C1CC(Sc3ccccc3[N+](=O)[O-])C(Cl)C21 (stereo not drawn)	·	-9%[11.6 µM]	-4%	-28%	-16%
O=[N+]([O-])c1cc(-c2ccc([As](=O)(O)O)cc2)ccc1[As](=O)(O)O	22µM*	·	?	-4%	-4%
CCOC(=O)c1cc(C)sc1/N=C/C1C(=O)NC(=S)NC1=O	-17%	50µM*	5%	i	-6%
CC(=O)OCC1=C(C(=O)O)N2C(=O)[C@@H](N)[C@H]2SC1	·	·	5%[21 µM]	·	·
Cn1cccc1/C=C1/C(=O)NC(=O)N(Cc2ccc(F)cc2)C1=O	·	?	-10%	?	-22%
[N-]=[N+]=[N-]	·	·	27%	1%	·
Cc1ccccc1-n1c(O)c(/C=C/C=Nc2ccccc2)c(=O)[nH]c1=O	1%	?	-11%	25µM*	-8%
O=C1NC(=O)N(c2ccccc2)C(=O)/C1=C\c1ccc([N+](=O)[O-])o1	3.2µM*	·	?	-25%	35%
Cc1ccccc1NC(=O)CCl	6%	-9%	-1%	-6%	1%
CC1(C)OC(c2ccccc2)=C/C(=C/C=C2C(=O)NC(=S)NC2=O)O1	?	8.9µM*	-11%	25µM*	22µM*
CCN1C[C@]2(COC)[C@H](O)C[C@H](OC)[C@@]34[C@@H]5C[C@@]6(O)[C@H](OC(=O)c7ccccc7)[C@@H]5[C@@](OC(C)=O)([C@@H]([C@H](OC)[C@H]23)[C@@H]14)[C@@H](O)[C@@H]6OC	·	·	3%	·	·
c1nc[nH]n1	·	·	8%	-4%	·
CCOc1ccc(N2C(=O)/C(=C/c3ccco3)C(=O)NC2=S)cc1	-8%[2.29 µM]	11µM*	21µM*	·	?
SMILES	L3MBTL1 block	WRN inhibitor	APE1 inh	RECQ1 inh	BLM inh
CN1C(=O)NC(=O)/C(=C\c2ccc([N+](=O)[O-])o2)C1=O	10µM*	25µM*	?	i	22%
CN(C)c1ccc(N)cc1	·	·	-1%	-13%	·
C=CCOCC1CO1 (stereo not drawn)	·	·	0%	-1%	·
O=C1NC(=O)C(=Cc2ccccc2Oc2ccc(F)cc2)C(=O)N1	·	32µM*	-1%	-4%	-10%
CCCCCCCC/C=C\CCCCCCCC(=O)OC[C@@H](COP(O)(O)=S)OC	·	·	?	25µM*	?
Cc1ccc2c(c1)Cc1c(C(=O)NN3CCCCC3)nn(-c3ccc(Cl)cc3Cl)c1-2	·	·	-6%	-19%	-7%
N#CC(C#N)=NNc1ccc(OC(F)(F)F)cc1	·	·	?	-20%	?
CNc1ccc(C(=O)CC(O)CCC(C)C2OC(=O)CC(O)CC(=O)CC(O)CC(O)CC(O)CC(O)CC3(O)CC(O)C(C(=O)OC)C(CC(O[C@@H]4O[C@H](C)[C@@H](O)[C@H](N)[C@@H]4O)/C=C/C=C/C=C/C=C/C=C/C=C/C=C/C2C)O3)cc1 (stereo partly drawn)	·	·	3%	·	·
CCS(=O)(=O)N1N=C(c2cccc(NS(C)(=O)=O)c2)CC1c1ccccc1 (stereo not drawn)	·	50µM*	-2%	35µM*	-18%
O=C(O[C@@H]1Cc2c(O)cc(O)cc2O[C@@H]1c1cc(O)c(O)c(O)c1)c1cc(O)c(O)c(O)c1	·	·	0.89µM*	3.2µM*	-5%
O=S(=O)(Cl)c1ccccc1	·	·	2%	13%	·
C[n+]1c(-c2ccccc2)c2cc(N)ccc2c2ccc(N)cc21	·	2.7µM*	11µM*	·	?
CN1C(=O)NC(=O)/C(=C/c2ccc([N+](=O)[O-])s2)C1=O	·	?	?	?	-1%
O=C1C=C(N2CC2)c2ccccc2C1=O	·	45µM*	·	·	·
CN1C(=O)C(=Cc2ccccc2Oc2ccc(Cl)c(F)c2)C(=O)N(C)C1=O	11%	50µM*	-3%	-7%	-6%
Cn1c(O)c(/C=C/C=Nc2ccccc2)c(=O)n(C)c1=S	-6%	32µM*	4%	-3%	-6%
Cc1c(F)c(F)c(COC(=O)C2C(/C=C(\Cl)C(F)(F)F)C2(C)C)c(F)c1F (stereo not drawn)	·	·	-11%	0%	0%

Screens from PubChem BioAssay.
